About 8,200 (2.3%) of roughly 360,000 compounds were called active. Shown is part of a subset that was picked to be rich in actives. Unmarked numbers belong to inactive results. Rule as the data show it: active = inhibition above about 27%; inactive = the rest.

Broadly, the inhibition is the change of the read-out against control, counted positive when it falls.

The target in this assay is Fructose-bisphosphate aldolase (Mycobacterium tuberculosis (strain ATCC 25618 / H37Rv)) (UniProt P9WQA3). The experiment in a line: M. tuberculosis aldolase activity blockers – biochemical, fluorescence, strain H37Rv, primary screen (AID 588726).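 Also: 0% = vehicle and 100% = reference inhibitor.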 The note with it: purified M. tuberculosis FBA, fluorescence read-out, at 1 µM, hits give high values.
Fructose-bisphosphate aldolase (Mycobacterium tuberculosis (strain ATCC 25618 / H37Rv)), sequence (P9WQA3 whole entry, looked up): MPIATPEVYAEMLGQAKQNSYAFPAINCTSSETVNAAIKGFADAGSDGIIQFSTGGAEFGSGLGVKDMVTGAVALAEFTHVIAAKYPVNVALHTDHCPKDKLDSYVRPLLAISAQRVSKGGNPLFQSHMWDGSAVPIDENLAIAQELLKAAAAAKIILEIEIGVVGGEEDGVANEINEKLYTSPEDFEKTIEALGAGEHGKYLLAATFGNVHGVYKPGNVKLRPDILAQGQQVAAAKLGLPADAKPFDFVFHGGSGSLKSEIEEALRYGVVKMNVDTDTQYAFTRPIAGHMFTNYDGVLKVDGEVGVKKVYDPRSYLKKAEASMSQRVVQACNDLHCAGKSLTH
With `COc1ccccc1C(=O)COC(=O)CNS(=O)(=O)c1ccc(NC(C)=O)cc1`, the inhibition is 0.46%. Next, `O=S1(=O)CCOC[C@H](Cc2ccccc2)N1Cc1ccccc1Br`: -3.56%; `COc1ccc(C(F)(F)F)cc1N/C=C\c1nnnn1-c1ccc(C)cc1`: 1.79%. Under `CCOC(=O)CN(C(=O)COc1nc(C)cc(C)c1C#N)c1ccc(Cl)cc1` stands 0.17%; under `O=C(O)CCN1C(=O)CC2(CCCCC2)C1=O`, 1.19%. Under `Cc1ccc(/C([O-])=C(/C(=S)NCc2ccco2)[n+]2ccccc2)cc1[N+](=O)[O-]` stands 1.54%; under `CCOC(=O)c1c(-c2ccccc2)oc2ccc(OCC(=O)NN)cc12`, 58.4% (active); under `Cn1ncc(N2CCN(S(=O)(=O)c3ccc(Br)cc3)CC2)c(Cl)c1=O`, -2.21%. With `CC(C)=NN1C(=O)c2ccccc2NC1(C)C`, the inhibition was 36.7% (active). For the compound `C[C@H](CO)N1C[C@H](C)[C@@H](CN(C)S(=O)(=O)c2ccc(F)cc2)OCc2cnnn2CCCC1=O`, the inhibition is -1.18%. Take `O=C(CN1C(=O)NC2(CCCC2)C1=O)Nc1ccc(F)c(F)c1F`: the inhibition was -0.1%. Next, `O=C(Nc1c(-c2ccccc2)nc2c(Br)cc(Br)cn12)c1ccco1`: 1.02%. `COc1ccc(C2CC(c3cccs3)Nc3nnnn32)cc1` (stereo not given): the inhibition is 2.13%. Regarding `O=C(Nc1ccc(Cl)cn1)c1ccccc1-c1ccccc1`, the inhibition was -2.1%. As for `CC(C)C(NS(=O)(=O)c1cccs1)C(=O)Nc1nc(C(C)(C)C)cs1` (stereo not given), the inhibition was 2.98%. Under `Cc1ccc(S(=O)(=O)N2CCN(C(=O)c3ccccc3-c3nc4ccccc4s3)CC2)c(C)c1` stands 1.65%; under `C=CCn1c(SCc2nnc(-c3ccccc3)o2)nnc1C(O)c1ccccc1` (stereo not given), 1.46%. Take `O=C(COC(=O)/C=C/c1ccc(Cl)cc1)NC1CCS(=O)(=O)C1` (stereo not given): the inhibition was -2.05%. Under `Cc1cn(C2OC[C@@H](O)[C@@H]2CO)c(=O)[nH]c1=O` (stereo not given in full) stands 0.66%; under `O=C(CSc1nnc(-c2ccco2)o1)NCC(=O)c1ccccc1`, -1.17%; under `CN(C)Cc1c(O)ccc2c(=O)c(-c3ccccc3Cl)coc12`, 96.3% (active).

Turning to `CN(C)c1ccc(/C=N/NC(=O)C(O)c2ccc(Br)cc2)cc1` (stereo not given), the inhibition is 39.7% (active). Under `CCCC1NC(=S)NC(C)=C1C(C)=O` (stereo not given) stands 2.16%; under `C[C@H]1CN([C@@H](C)CO)C(=O)c2cc(Br)cnc2O[C@H]1CN(C)S(=O)(=O)c1cccs1`, 27.8% (active); under `Cc1c(NC(=O)C(C)OC(=O)c2ccccc2O)c(=O)n(-c2ccccc2)n1C` (stereo not given), -3.77%.

In the case of `CNc1nc(-c2ccccc2)cc(-c2ccccc2)n1`, the inhibition was 29.2% (active). Next, `Cn1c(-c2ccc(C(=O)c3ccccc3)s2)nc2ccccc21`: 1.32%. As to `Cc1cc(Br)ccc1SCC(=O)OCC(=O)NCc1ccc2c(c1)OCO2`, the inhibition is -1.37%.

In the case of `O=C(OCC(=O)N1CCc2ccccc21)c1ccc([N+](=O)[O-])cc1`, the inhibition was -3.08%. Turning to `Cc1onc(-c2ccc(Cl)cc2)c1-c1ccnn1S(=O)(=O)c1ccc(Cl)cc1`, the inhibition is -3.96%. For `COc1ccc(-c2csc3nc(-c4ccccc4F)oc(=O)c23)cc1OC`, the inhibition was 2.27%.

For `O=C(CCN1C(=O)[C@@H]2Cc3ccccc3CN2C1=O)NCCc1ccccc1`, the inhibition was -6.76%.

For the compound `COc1ccc2c(c1OC)C(=O)N(c1ccc(O)cc1)C2`, the inhibition was -2.29%. Turning to `COc1ccc(CCNC(=O)/C(C#N)=C2\N=C(NC(=O)c3cccs3)c3ccccc32)cc1`, the inhibition was -0.53%.

Turning to `COc1ccc(OC)c(NC(=O)C2CCCN2S(=O)(=O)c2ccc3c(c2)CC(C)N3C(C)=O)c1` (stereo not given), the inhibition is -1.84%. Under `C[C@@H]1CN([C@H](C)CO)S(=O)(=O)c2ccc(C#CC3CCCCC3)cc2O[C@H]1CN(C)C(=O)Cc1ccncc1` stands -2.18%. Consider `Cc1cc(C(=O)OCC(=O)NCc2ccco2)c(C)n1-c1ccccc1`, for which the inhibition was -0.83%. Under `Cc1ccccc1N1CC(c2nc3ccccc3[nH]2)CC1=O` (stereo not given) stands 0.05%. For the compound `Cc1ccc(NC(=O)CCCNC(=O)c2ccc(Cl)cc2)cc1S(=O)(=O)N1CCOCC1`, the inhibition was 1.07%. As for `COc1ccc(CNC(=O)c2cc(C(=O)C3CC3)c[nH]2)cc1`, the inhibition is 5.17%.

As for `Cc1c(OC(C)C(=O)N[C@@H](Cc2ccccc2)C(=O)O)ccc2c3c(c(=O)oc12)CCCC3` (stereo not given in full), the inhibition was 57.5% (active).

Consider `O=C(CCNC(=O)c1ccc(Br)cc1)NCC(c1ccco1)N1CCCCC1` (stereo not given), for which the inhibition is -0.35%. Under `CCCN1CCN(C(=O)Cn2ncc3ccccc32)CC1` stands 2.25%; under `COc1ccccc1-n1c(C)nc2cc(C(=O)NCc3ccc4c(c3)OCO4)ccc21`, 0.13%. For `CCOCCCNc1c(CC)c(C)c(C#N)c2nc3ccccc3n12`, the inhibition is 4.3%.

Consider `CC(=O)Nc1ccc(-c2nc3ccccc3o2)cc1`, for which the inhibition is 60.6% (active). Next, `CC(=O)Nc1ccc(S(=O)(=O)Nc2ccc(-c3ccc4nnc(C)n4n3)cc2)cc1`: -1.85%. Under `Cc1sc2ccccc2c1CNC[C@H]1O[C@@H](n2ccc(=O)[nH]c2=O)[C@H](O)[C@@H]1O` stands 1.01%. Next, `CN(C)S(=O)(=O)c1ccc(N/C=C(\[N+](=O)[O-])S(=O)(=O)c2ccccc2)cc1`: 57.2% (active); `N#C/C(=C/c1ccc(N2CCCCC2)o1)C(=O)NCCc1c[nH]c2ccccc12`: -32.6%. On to `Cc1cc(=O)oc2c(C)c(OC(C)C(=O)NC3CCN(Cc4ccccc4)CC3)ccc12` (stereo not given), for which the inhibition is 14.6%. In the case of `CCCS(=O)(=O)Nc1ccc(-c2cn3c(n2)SCC3)cc1`, the inhibition was 0.71%. With `COc1ccc(-n2nc(C(=O)NCC(=O)Nc3cccc(C)n3)c3ccccc3c2=O)cc1`, the inhibition is -0.39%. Under `COc1ccc(C2CC(c3cccs3)=NN2C(=O)CSc2nnc(N)s2)cc1OC` (stereo not given) stands 3.05%.

As for `COc1ccc(CNC(=O)c2ccc(NS(=O)(=O)c3ccc4[nH]c(=O)[nH]c4c3)cc2)cc1OC`, the inhibition is -1.09%. Under `Cc1ccc(-n2cc(CN(C)Cc3nccn3C)c(-c3cccc(C)c3)n2)cc1` stands -2.31%; under `COc1ccccc1N1N=C(c2cccs2)CC1c1ccccc1` (stereo not given), 39.5% (active); under `CCOc1ccc(C(C)=O)cc1COC(=O)CN1C(=O)NC2(CCCC2)C1=O`, -0.88%. For the compound `Nn1c(Cc2cccc3ccccc23)nnc1SCC(=O)N1CC(=O)Nc2ccccc21`, the inhibition is 1.67%.

In the case of `CCCN1C2=C(C(=O)CCC2)C(c2ccc(O)c(Br)c2)C2=C1CCCC2=O`, the inhibition was -1.2%.

These data come from PubChem BioAssay AID588726 (The Scripps Research Institute Molecular Screening Center, 2011).
